Records with an inconclusive call do not appear. Where a call stands in place of a potency, no number is given. Values without a mark were called inactive. Activity calls are given as the source filed them. Calls follow the shape of the dose curve; as a rule, active = well fitted activation curve with a large enough effect in the repeat runs; inconclusive = weak or mixed curves; inactive = flat fitted curve, though single readings scatter.

This assay is described as follows: A CellTox Green Cytotoxicity Assay to monitor cytotoxicity in HepG2 cells - 40 hour (AID 1224879). Also: nearly all actives have a fitted effect of over 40% in size. Conditions: CellTox Green fluorescence; series mostly up to 76.8 µM. Summed up:
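HepG2 cells, 600/well, preincubated 5 h with CellTox Green dye, then exposed to Tox21 compounds in DMSO at 37 C for up to 40 h. Dead-cell DNA fluorescence read at the indicated time point.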
As to `O=C(O)CCCCCCCCCC(=O)O`, the Potency entry is “inactive”.

As for `Cc1ccccc1C#N`, the Potency result was “inactive”.

For `CC(=O)SCC(CC(=O)c1ccc(C)cc1)C(=O)O` (stereo not drawn), the Potency entry is “inactive”.

`NCC1CCC(C(=O)Oc2ccc(CCC(=O)O)cc2)CC1` (stereo not drawn): the Potency entry is “inactive”.

With `CCN1CCN(C(=O)N[C@@H](C(=O)N[C@@H]2C(=O)N3[C@@H]2SC(C)(C)[C@H]3C(=O)O)c2ccccc2)C(=O)C1=O`, the Potency result is “inactive”.

Turning to `COc1cc(S(N)(=O)=O)cc(C(=O)O)c1OC`, the Potency result is “inactive”.

Regarding `C/C(=N\O)c1ccc(OCC(=O)N2CCCCC2)cc1`, the Potency result was “inactive”.

As to `CC(C)(C)C(=O)CC(=O)C(C)(C)C`, the Potency entry is “inactive”.

In the case of `CC(=O)Oc1ccc(C(C)=O)cc1`, the Potency entry was “inactive”.

In the case of `NC[C@H]1O[C@H](O[C@H]2[C@H](O)[C@@H](O[C@H]3O[C@H](CO)[C@@H](O)[C@H](N)[C@H]3O)[C@H](N)C[C@@H]2N)[C@H](N)[C@@H](O)[C@@H]1O`, the cytotoxicity increase was -4.11% [at 15.8 µM].

Regarding `CCCc1ncc(C(=O)O)s1`, the Potency result is “inactive”.

In the case of `CCCCC(CC)CCC(CC(C)C)OS(=O)(=O)O` (stereo not drawn), the Potency entry was “inactive”.

As to `O=C[C@@H](O)[C@H](O)[C@H](O)CO`, the Potency result is “inactive”.

`COC(C)(C)CC(C)=O`: the Potency result is “inactive”.

Turning to `CC(C)(O)CCCC1=CCC(C=O)CC1` (stereo not drawn), the Potency result was “inactive”.

Take `O=S(=O)(O)c1ccc(Cl)cc1`: the Potency result is “inactive”.

Turning to `CC(C)(C)OC=O`, the Potency entry is “inactive”.

Consider `BrCCOc1ccccc1`, for which the Potency result is “inactive”.

`CN(C)CCc1c[nH]c2ccc(C[C@H]3COC(=O)N3)cc12`: the Potency entry is “inactive”.

Regarding `CCCCCCCCCCCCCCCC(=O)OC`, the cytotoxicity increase was -22.4% [at 15.8 µM].

On to `CC(C)CC(O)Cc1ccccc1` (stereo not drawn), for which the Potency entry was “inactive”.

For the compound `CCCCCCC(O)CO` (stereo not drawn), the Potency result is “inactive”.

Turning to `CN1C(CCl)Nc2cc(Cl)c(S(N)(=O)=O)cc2S1(=O)=O` (stereo not drawn), the Potency entry was “inactive”.

`CCCCNCC`: the Potency entry was “inactive”.

Consider `CO/N=C(\C(=O)O)c1csc(NC(=O)CCl)n1`, for which the Potency entry is “inactive”.

With `O=C(CCBr)N1CCN(C(=O)CCBr)CC1`, the Potency result is “inactive”.

Regarding `C[C@H]1COc2c(C3(N)CC3)c(F)cc3c(=O)c(C(=O)O)cn1c23`, the Potency entry is “inactive”.

For the compound `O=C(O)Cc1c(Cl)ccc(Cl)c1Cl`, the Potency result was “inactive”.

With `Cc1ccc(NC(N)=O)cc1`, the Potency result was “inactive”.

`COC(=O)c1c(C)cc(O)c(C)c1O`: the Potency result is “inactive”.

As to `CN1CCN(C(=O)C2CCCCC2)CC1`, the Potency result was “inactive”.

In the case of `Cc1nnc(C(=O)NC(C)(C)c2nc(C(=O)NCc3ccc(F)cc3)c(O)c(=O)n2C)o1`, the Potency result is “inactive”.

On to `COC(=O)C(c1ccccc1Cl)N1CCc2sccc2C1` (stereo not drawn), for which the Potency entry was “inactive”.

Regarding `C=CC(=O)OCCOCCOCC`, the Potency entry is “inactive”.

Turning to `CN(C)c1ccncc1`, the Potency result is “inactive”.

For the compound `CCCOc1ccc(C(=O)OCCN(CC)CC)cc1N`, the Potency entry is “inactive”.

Turning to `COCCCOc1cc(C[C@@H](C[C@H](N)[C@@H](O)C[C@H](C(=O)NCC(C)(C)C(N)=O)C(C)C)C(C)C)ccc1OC`, the Potency result is “inactive”.

As to `O=C1c2ccccc2C(=O)N1CO`, the Potency result is “inactive”.

The values are drawn from PubChem BioAssay (Tox21).
